# High-throughput results: PubChem, NMMLSC
# Rows were chosen to be rich in hits. Some 1.9% of all compounds tested hit in one or more screens of this group.
# FPR binder: binds the human formylpeptide receptor FPR | FPR-expressing cells, fluorescent ligand binding, flow cytometry | actives 0.74% (n = 24,000) | inhibition, % (concentration not given with the values);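 further: 0% = buffer wells and 100% = receptor blocker peptide wells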
# VLA-4 antagonist: inhibitors of LDV-FITC ligand binding to Mn2+-activated human VLA-4 integrin. P13612. Jurkat cells, LDV-FITC binding with Mn2+, flow cytometry; 100% = Mn2+-driven binding gain fully reversed. inhibition, % at 10 µM (by protocol). actives 0.2% (n = 24,000). AID 529;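 active means inhibition above 50%; inconclusive means compound itself fluorescent, judged against control cell fluorescence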;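 further: 0% = Mn2+ stimulated cells lacking compound and 100% = ligand binding without Mn2+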
# Jurkat autofluor: autofluorescence counter-screen for VLA-4 integrin assays; actives 0.61% (n = 24,000); fluorescence ratio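 (tested at 10 µM compound in the well)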; Jurkat cells, compound autofluorescence, flow cytometry; active compounds read high; 1 = vehicle-only cell background;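 active means fluorescence ratio above 2.44, which is 1 plus 3 SD of all ratios; inconclusive means signal too bright to measure linearly, ratio around 10 or more; inactive means fluorescence ratio below 2.44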;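 further: green fluorescence of cells measured with 488 nm excitation and 530 nm emission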
# Proteasome disasm: blocks ATP-dependent breakdown of the yeast 26S proteasome | anti-FLAG beads, GFP-proteasome disassembly, flow cytometry | inhibition of disassembly, % (test concentration not listed) | actives 0.2% (n = 24,000);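 active means inhibition of disassembly above about 33%, limit read from the data; inconclusive means likely self-fluorescent, control bead median signal at least 40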;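 further: plate controls were ATP control with full disassembly for no effect and ATP-gamma-S intact proteasomes for full effect; higher percent means more bead fluorescence retained so stronger block of disassembly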
# VLA-4 agonist: allosterically activates the human VLA-4 integrin; P13612; Jurkat cells, LDV-FITC binding, flow cytometry; activation, % at 10 µM (by protocol); 24,000 tested, under 10 active; AID 528;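 active means fluorescent ligand binding to cells raised by more than 40% of the manganese-induced maximum; inconclusive means compound's own fluorescence above 85% of the ligand control signal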;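 further: 0% = ligand binding without compound and 100% = manganese-stimulated maximal binding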
# FPRL1 binder: human FPRL1 ligand, with FPR counter-screen | actives 0.3% (n = 24,000) | FPRL1-expressing cells, fluorescent ligand binding inhibition, flow cytometry | inhibition, % (no concentration beside the values) | P25090;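 further: 0% = buffer alone and 100% = receptor blocker peptide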
# Target sequence (P25090 whole entry, looked up): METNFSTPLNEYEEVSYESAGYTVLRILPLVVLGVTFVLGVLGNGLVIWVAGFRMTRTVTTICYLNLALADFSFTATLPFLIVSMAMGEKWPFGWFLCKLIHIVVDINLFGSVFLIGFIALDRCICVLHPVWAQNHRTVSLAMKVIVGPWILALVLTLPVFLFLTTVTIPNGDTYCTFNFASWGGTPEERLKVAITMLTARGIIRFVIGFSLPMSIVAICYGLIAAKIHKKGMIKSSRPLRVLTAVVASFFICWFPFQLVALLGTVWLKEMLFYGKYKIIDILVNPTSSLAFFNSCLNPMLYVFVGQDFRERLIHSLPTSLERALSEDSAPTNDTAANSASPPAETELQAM
# * marks the source's active call; other numbers are inactive results; ? = inconclusive; nt = not tested or not shown. Unless noted, no stated cut-off is given here; in the data, active means inhibition above about 30%; inconclusive means no clear call, values can overlap the other calls; inactive means below that.
SMILES,FPR binder,VLA-4 antagonist,Jurkat autofluor,Proteasome disasm,VLA-4 agonist,FPRL1 binder
N=c1c(C(=O)NC2CCCCC2)cc2c(=O)n3ccccc3nc2n1CCN1CCOCC1,11,10,0.86,-3,7,0
CNC(=O)CN(C#N)c1nc(N(C)C)nc(N(C)C)n1,-6,-28,1.1,0,5,-1
CC(C)(C)NC(=O)C1CCCN(S(=O)(=O)c2cccc3cccnc23)C1 (stereo not given),35*,-17,1,1,1,27
CCC(=O)Nc1ccc(S(=O)(=O)N2CCc3ccccc3C2)cc1,6,-4,1,1,-5,2
COc1cccc(C2C3=C(CCCC3=O)Nc3nc4ccccc4n32)c1OC (stereo not given),-4,-6,1.1,0,3,4
Cc1noc(/C=C/c2ccco2)c1S(=O)(=O)N1CCC(C(=O)N(C)Cc2ccccc2)CC1,-2,24,1.1,46*,-2,-1
CCCN1Cc2cccc(C(=O)Nc3ccc(OC)c(OC)c3)c2C1=O,-1,6,1,-1,4,0
Cc1sc2c(c1C)CN(Cc1ccco1)CN2C(=O)c1ccccc1,3,?,1.2,3,?,1
CCCOc1ccc(C(CC(=O)O)NS(=O)(=O)c2ccc(NC(C)=O)cc2)cc1 (stereo not given),3,45,1.1,0,-9,-3
Cc1ccc(/C(O)=C2/C(=O)C(=O)N(CCCn3ccnc3)C2c2ccccn2)cc1 (stereo not given),-29,nt,nt,nt,nt,-1
COC(=O)C1=C(C)N=c2s/c(=C/c3cccs3)c(=O)n2C1c1cccs1 (stereo not given),-1,18,0.96,110*,-6,0
CCCCC1(Cc2ccc([N+](=O)[O-])cc2)C(=O)N(c2ccccc2)N(c2ccccc2)C1=O,nt,10,nt,nt,12,nt
CC(C)Oc1ccc(C(CC(=O)O)NC(=O)C2CCCCC2)cc1 (stereo not given),3,96*,1,0,-12,-1
Cc1nc(NC2=NCN(CCc3ccccc3)CN2)nc2c(C)cccc12,13,-12,1,4,4,-4
CCCn1c(CNc2ccc(Br)cc2)nc2ccccc21,2,13,0.98,5,-5,3
COCCNC(=O)CS(=O)Cc1nc(-c2ccc(Cl)cc2)oc1C (stereo not given),-2,?,0.82,1,?,1
CC1CCCC(NC(=O)CCn2c(=O)oc3ccccc32)C1C (stereo not given),2,-1,1,-1,4,5
CCOC(=O)Cc1cc(=O)n2[nH]c(C)c(-c3ccc(Cl)cc3)c2n1,54*,nt,nt,nt,nt,1
O=C(Cn1nc(-c2ccc3c(c2)OCCO3)ccc1=O)Nc1ccc(N2CCOCC2)cc1,-1,96*,1,-1,-27,1
C=CCN1C(=O)/C(=C2\SC(N3CCOCC3)=NC2=O)c2cc(Br)ccc21,-4,15,1.2,0,-9,0
COc1cccc(CNC(=O)Cn2cc3c(n2)CCCC3)c1,40*,-20,1.1,-2,-1,30
CCCCCNC(=O)CCCCn1c(=O)[nH]c2cc(OCC)c(OCC)cc2c1=O,-2,78*,1,1,-10,-11
CCCOc1ccc(C(CC(=O)O)NC(=O)c2ccc3c(c2)OCO3)cc1 (stereo not given),-2,88*,1,-1,-9,0
CCOC(=O)c1c(C)oc2c1c(/C=N/c1ccccn1)c(O)c1ccccc12,nt,?,8.9*,?,?,nt
CCSc1nc(O)c(C2OC(=O)c3c2ccc(OC)c3OC)c(=O)n1-c1ccccc1 (stereo not given),34*,14,0.96,-1,-7,0
SMILES,FPR binder,VLA-4 antagonist,Jurkat autofluor,Proteasome disasm,VLA-4 agonist,FPRL1 binder
C/C(=C1/SC(N2CCCC2)=NC1=O)c1ccc(Br)cc1,42*,19,1,-2,-14,7
COc1ccccc1-c1nnc(NC(=O)c2ccc(S(=O)(=O)N(C)C)cc2)o1,-2,?,5.1*,0,?,6
CCN(C(=O)c1coc(=O)c2ccccc12)c1cc(OC)ccc1OC,0,?,1,0,?,-1
COC(=O)C1(S(=O)(=O)c2cccc3nsnc23)CC1,33*,-2,1.2,3,-2,84*
CCOc1ccc(S(=O)(=O)N2CCc3ccccc3C2)cc1,3,?,3.2*,1,?,-4
COCCSc1nnc(NC(=O)CSCc2ccccc2)s1,6,6,1,0,5,-1
CC1(C)CC(=O)C=C(NCCN2CCN(C(=O)Nc3ccccc3)CC2)C1,-2,-12,1.1,-2,8,4
CCCCNC(=O)c1cn(C)c2ccc(S(=O)(=O)N3CCOCC3)cc2c1=O,-5,4,1.1,-3,-3,-6
CCc1nnc(NC(=O)c2ccc(S(=O)(=O)N(CCOC)CCOC)cc2)o1,0,?,3.6*,-2,?,2
COc1ccc(C(CC(=O)O)NC(=O)C2CCCCC2)cc1 (stereo not given),0,40,1.1,0,-4,4
CCCc1cc(=O)n2[nH]c(C)c(-c3ccccc3)c2n1,35*,nt,nt,nt,nt,29
COc1cccc(OC)c1/C(O)=C(\C#N)c1nc2ccccc2[nH]1,32*,-21,1.2,1,0,12
Cc1cc(C)cc(-n2nnc(C(=O)NCc3ccccc3Cl)c2N)c1,-1,?,2.8*,0,?,8
Cc1cccn2c(=O)c3cc(C(=O)N4CCc5ccccc54)n(C)c3nc12,-1,?,1.8,-1,?,-7
COc1ccc(-c2cc(C(F)(F)F)nc(N3CCCCC3)n2)cc1OC,10,15,1.2,1,-5,33*
CCN(C(=O)Cc1c(C(=O)O)[nH]c2ccccc12)c1cc(OC)ccc1OC,32*,-14,1.1,0,5,0
Cc1c(O)c(CN2CCCC(C)C2)cc2c3c(c(=O)oc12)CCC3 (stereo not given),2,-22,1,-2,-8,0
Cc1cc(SCC(N)=O)nc(SCC(=O)c2ccccc2)n1,48*,-2,1,0,6,49*
Cc1cc(=O)oc(C)c1C(=O)NCCCN1CCN(c2ccccc2F)CC1,-7,3,1,0,1,-8
COc1ccccc1N(CC(=O)Nc1cccnc1)S(C)(=O)=O,-1,-22,1,0,-2,-5
O=C1CCCC(O)=C1C(C#Cc1ccccc1)C1=C(O)CCCC1=O,47*,3,1.2,0,-1,4
CCn1cc(C2=NOC(C(=O)Nc3cc(C)nn3-c3ccccc3)C2)c(C)n1 (stereo not given),-2,-3,1.1,-1,-1,0
Nc1cc(C(=O)O)ccc1Nc1ccccc1,-2,6,1,-1,0,0
